# Measured values from PubChem BioAssay (NCI).
# This is part of a sample that, as a whole, favours compounds with a hit. Of some 79,000 tested, about 15% had one in any assay. Calls of active or inactive are those of the source. No stated cut-off is given here; in the data, active means growth inhibition above about 70%; inactive means the rest.
# Experiment: NCI Yeast Anticancer Drug Screen. Data for the rad50EPP+ strain (AID 151);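 further: 0% = growth of vehicle-treated control cultures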
# Details: S. cerevisiae rad50 mutant strain, active compounds read high
# Procedure: Growth inhibition of yeast strains with defined genetic alterations is measured as a screen for potential anti-cancer activity. Selected strains with alterations in DNA damage repair or cell cycle control were exposed to compounds and growth inhibition was measured relative to vehicle treated controls. The strain used in this assay is rad50EPP+
Structure (SMILES),growth inhibition (at 1.2 µM),growth inhibition (at 3.7 µM),growth inhibition (at 11.0 µM),growth inhibition (at 33.0 µM),growth inhibition (at 100.0 µM)
CC1(C)CC(=O)C(/C=N/c2nc(-c3ccccc3)cs2)=C(O)C1,-1% (inactive),1% (inactive),12% (inactive),27% (inactive),34% (inactive)
CCOC(=O)c1[nH]cc(C)c1-c1cccn1-c1ccc(Cl)cc1[N+](=O)[O-],22% (inactive),30% (inactive),32% (inactive),32% (inactive),55% (inactive)
O=C(/C=C(/c1ccccc1)N1CCCCC1)c1ccccc1,3% (inactive),16% (inactive),42% (inactive),43% (inactive),31% (inactive)
CCCCCCCCCCCC(O)S(=O)(=O)O (stereo not given),7% (inactive),3% (inactive),7% (inactive),15% (inactive),58% (inactive)
S=C1SCN(C2CCCCC2)CN1C1CCCCC1,-51% (inactive),-36% (inactive),-3% (inactive),44% (inactive),88% (active)
O=C1C=C(Cl)C(=O)C(c2ccc(Cl)cc2)=C1,40% (inactive),49% (inactive),83% (active),98% (active),96% (active)
NC1CCCCC1N.Nc1c(N=Nc2ccc(-c3ccc(N=Nc4cc(S(=O)(=O)[O-])c5ccccc5c4N)cc3)cc2)cc(S(=O)(=O)[O-])c2ccccc12.[OH3+].[OH3+].[Pt+4],-7% (inactive),13% (inactive),91% (active),88% (active),60% (inactive)
COc1cc(CSc2ccc(O)cc2)cc(O)c1O,-3% (inactive),-4% (inactive),-6% (inactive),-6% (inactive),0% (inactive)
